According to PubChem BioAssay (Tox21):
Records with an inconclusive call do not appear. Active and inactive are the calls of the source. Unless noted, calls come from the whole dose curve; as a rule, active = well fitted curve in the direction sought with a large enough effect in the repeat runs; inconclusive = weak or mixed curves; inactive = no such curve, though single readings can be large; an effect the other way counts as inactive or inconclusive.

Assays:
[1] = qHTS RealTime-Glo MT Cell Viability Assay in HEK293 cells - 8 hour (AID 1224887); note: top concentration of the series differs between compounds; nearly all actives have a fitted effect of over 50% in size
How it was run: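 600 cells/well were plated with the nonlytic NanoLuc/prosubstrate reagent, pre-incubated 5 h, then given 23 nL of compound in DMSO. Incubation at 37 C for 40 h, with luminescence from viable-cell-reduced substrate read repeatedly from 0 h.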

[2] = A CellTox Green Cytotoxicity Assay to monitor cytotoxicity in HEK293 cells - 16 hour (AID 1224888); note: nearly all actives have a fitted effect of over 35% in size
How it was run: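 HEK293 cells, 600/well, were preincubated 5 hours and then exposed to compounds at 37 C for up to 40 hours. A cell-impermeant cyanine dye staining dead-cell DNA was read by fluorescence at 0, 8, 16, 24, 32 and 40 h time points.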

[3] = qHTS RealTime-Glo MT Cell Viability Assay in HepG2 cells - 0 hour (AID 1224889); note: nearly all actives have a fitted effect of over 50% in size
How it was run: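 Real-time, nonlytic viability: 600 HepG2 cells/well mixed with NanoLuc enzyme plus prosubstrate; 5 h settle, compound (DMSO) added by pintool; luminescence monitored over 40 h at 37 C.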

[4] = A CellTox Green Cytotoxicity Assay to monitor cytotoxicity in HepG2 cells - 8 hour (AID 1224890); note: nearly all actives have a fitted effect of over 45% in size
How it was run: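 HepG2 cells, 600/well, preincubated 5 h with CellTox Green dye, then exposed to Tox21 compounds in DMSO at 37 C for up to 40 h. Dead-cell DNA fluorescence read at the indicated time point.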

[5] = qHTS assay to identify small molecule antagonists of the estrogen receptor alpha (ER-alpha) signaling pathway using the BG1 cell line in the presence of 0.1 nM 17-beta-estradiol - cell viability counter screen (AID 1259241); note: nearly all actives have a fitted effect of over 40% in size
How it was run: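 Live-cell protease activity (CellTiter-Fluor fluorescence, 30 min) was read in the same wells after VM7Luc4E2 cells had been exposed to compounds with 0.1 nM 17beta-estradiol for 22 hr at 37C.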

[6] = qHTS assay to identify small molecule antagonists of the androgen receptor (AR) signaling pathway using the MDA cell line in the presence of 0.5 nM R1881 - cell viability counter screen (AID 1259242); note: nearly all actives have a fitted effect of over 45% in size
How it was run: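 MDA-kb2 cells (MMTV-luciferase, AR/GR responsive) were treated with compounds plus 0.5 nM R1881 (final) for 16 hr at 37C, 0% CO2. Viability was then read in the same wells as live-cell protease fluorescence (CellTiter-Fluor, 30 min).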

[7] = molecular target: Androgen receptor (Homo sapiens) (UniProt P10275); assay: qHTS assay to identify small molecule antagonists of the androgen receptor (AR) signaling pathway using the MDA cell line in the presence of 0.5 nM R1881 (AID 1259243); note: nearly all actives have a fitted effect of over 50% in size
Androgen receptor (Homo sapiens), sequence (P10275 whole entry, looked up): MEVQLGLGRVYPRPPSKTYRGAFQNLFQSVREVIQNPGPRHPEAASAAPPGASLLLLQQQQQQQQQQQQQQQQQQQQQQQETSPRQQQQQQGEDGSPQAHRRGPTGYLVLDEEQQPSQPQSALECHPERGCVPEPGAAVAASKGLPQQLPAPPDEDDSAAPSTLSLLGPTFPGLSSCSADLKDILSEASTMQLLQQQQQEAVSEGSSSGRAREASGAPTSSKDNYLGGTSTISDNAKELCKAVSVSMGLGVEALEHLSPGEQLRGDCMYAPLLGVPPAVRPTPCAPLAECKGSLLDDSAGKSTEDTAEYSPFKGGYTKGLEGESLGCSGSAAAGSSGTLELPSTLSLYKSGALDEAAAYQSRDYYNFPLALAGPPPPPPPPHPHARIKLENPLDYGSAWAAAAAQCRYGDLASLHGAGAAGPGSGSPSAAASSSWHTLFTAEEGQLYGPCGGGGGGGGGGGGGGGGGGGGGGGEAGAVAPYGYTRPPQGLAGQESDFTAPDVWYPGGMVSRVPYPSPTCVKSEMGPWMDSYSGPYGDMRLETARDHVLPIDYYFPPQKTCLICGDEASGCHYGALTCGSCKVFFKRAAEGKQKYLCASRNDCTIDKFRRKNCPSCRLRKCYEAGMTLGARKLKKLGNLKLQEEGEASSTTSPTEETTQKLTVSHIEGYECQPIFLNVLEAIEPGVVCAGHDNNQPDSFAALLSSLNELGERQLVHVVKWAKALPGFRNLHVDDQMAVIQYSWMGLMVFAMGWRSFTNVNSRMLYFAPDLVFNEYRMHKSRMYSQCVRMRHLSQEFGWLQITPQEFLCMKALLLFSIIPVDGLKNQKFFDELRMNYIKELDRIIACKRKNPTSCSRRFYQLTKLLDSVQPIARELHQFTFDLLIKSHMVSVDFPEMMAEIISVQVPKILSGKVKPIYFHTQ
How it was run: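 MDA-kb2 cells (MMTV-luciferase, responsive to AR and GR) at 3,000/well, rested 5 h at 37C, 0% CO2, then given compounds plus 0.5 nM R1881 (final) for 16 hr. Luciferase read with ONE-Glo after 30 min at room temperature.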

[8] = molecular target: Estrogen receptor (Homo sapiens) (UniProt P03372); assay: qHTS assay to identify small molecule antagonists of the estrogen receptor alpha (ER-alpha) signaling pathway using the BG1 cell line in the presence of 0.1 nM 17-beta-estradiol (AID 1259244); note: nearly all actives have a fitted effect of over 50% in size
Estrogen receptor (Homo sapiens), sequence (P03372 whole entry, looked up): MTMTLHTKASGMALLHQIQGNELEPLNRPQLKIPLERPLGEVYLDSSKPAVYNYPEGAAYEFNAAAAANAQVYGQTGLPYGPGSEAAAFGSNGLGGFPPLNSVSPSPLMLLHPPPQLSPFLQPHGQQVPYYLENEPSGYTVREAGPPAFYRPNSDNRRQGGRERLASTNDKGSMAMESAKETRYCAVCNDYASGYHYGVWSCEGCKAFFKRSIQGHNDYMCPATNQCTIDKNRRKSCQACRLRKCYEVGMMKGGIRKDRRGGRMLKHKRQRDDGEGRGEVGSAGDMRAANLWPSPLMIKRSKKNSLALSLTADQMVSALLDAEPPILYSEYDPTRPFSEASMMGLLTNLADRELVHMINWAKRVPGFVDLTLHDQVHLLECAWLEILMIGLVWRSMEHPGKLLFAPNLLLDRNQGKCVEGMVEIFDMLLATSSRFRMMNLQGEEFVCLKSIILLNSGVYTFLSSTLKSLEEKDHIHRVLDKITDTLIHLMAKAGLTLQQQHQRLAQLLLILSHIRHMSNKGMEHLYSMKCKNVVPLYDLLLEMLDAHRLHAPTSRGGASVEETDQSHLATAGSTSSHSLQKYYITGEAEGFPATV
How it was run: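 VM7Luc4E2 cells (endogenous full-length ER-alpha, 4×ERE-luciferase), kept 5 days in phenol red-free, charcoal-stripped FBS medium; 4,000 cells/well. Compounds added with 0.1 nM (final) 17beta-estradiol, 22 hr at 37C; luminescence read with ONE-Glo after 30 min.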

[9] = qHTS assay to identify small molecule HDAC inhibitors (AID 1259364); note: top concentration of the series differs between compounds; nearly all actives have a fitted effect of over 45% in size
How it was run: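 Wild-type HCT-116 cells, plated overnight at 37 C, exposed to compounds 2 hr at 37 C; luminogenic HDAC-Glo substrate then added 30 min at room temperature. Luminescence reports relative endogenous class I/II HDAC activity.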

[10] = qHTS assay to identify small molecule HDAC inhibitors - cell viability counter screen (AID 1259365)
How it was run: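 HCT-116 (wild type), 1,500 cells/well, overnight 37C/5% CO2; compound in DMSO 2hr; CellTiter-Glo 30min RT; luminescence read.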

[11] = qHTS assay to identify small molecule agonists of the sonic hedgehog signaling (Shh) pathway - cell viability counter screen (AID 1259366); note: nearly all actives have a fitted effect of over 50% in size
How it was run: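 CellTiter-Fluor fluorescence read-out, 1 hr at 37C, added after 23hr compound exposure. Cells: 3T3 Gli1-Luc, an NIH/3T3 clone with stably integrated Gli1-Luc reporter, plated 4hr before compound.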

[12] = qHTS assay to identify small molecule antagonists of the sonic hedgehog signaling (Shh) pathway - cell viability counter screen (AID 1259367); note: nearly all actives have a fitted effect of over 55% in size
How it was run: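 After a 4 hr settling period, 3T3 Gli1-Luc cells were treated with DMSO-dissolved chemicals and conditioned medium, kept 24 hr at 37C in 5% CO2, and assayed for viability by CellTiter-Fluor fluorescence following 1 hr reagent incubation.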

[13] = qHTS assay to identify small molecule agonists of the sonic hedgehog signaling (Shh) pathway (AID 1259368; calls by dose curve;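 note: NIH/3T3-derived 3T3Gli1-Luc cells carrying a stable Gli1-driven firefly luciferase reporter; series mostly up to about 92 µM; nearly all actives have a fitted effect of over 15% in size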)
How it was run: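 NIH/3T3-derived 3T3Gli1-Luc cells with stably integrated Gli1-driven firefly luciferase, 2,000 cells/well, compounds added after 4 hr. Incubated 24 hr at 37C, 5% CO2; luminescence read after 30 min with luciferase reagent at room temperature.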

[14] = qHTS assay to identify small molecule antagonists of the sonic hedgehog signaling (Shh) pathway (AID 1259369; calls by dose curve; note: nearly all actives have a fitted effect of over 45% in size)
How it was run: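 NIH/3T3-derived Gli1-Luc reporter cells plated 4 h, dosed with compound, then stimulated with conditioned medium for 24 h at 37 C. Firefly luciferase luminescence read after 30 min with detection reagent at room temperature.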

[15] = molecular target: Estrogen receptor beta (Homo sapiens) (UniProt Q92731); assay: qHTS assay to identify small molecule agonists of the estrogen receptor beta (ER-beta) signaling pathway (AID 1259377; active = well fitted activation curve with a large enough effect in the signal ratio in the repeat runs, not every such curve was filed as active; the % refers to the signal ratio)
Estrogen receptor beta (Homo sapiens), sequence (Q92731 whole entry, looked up): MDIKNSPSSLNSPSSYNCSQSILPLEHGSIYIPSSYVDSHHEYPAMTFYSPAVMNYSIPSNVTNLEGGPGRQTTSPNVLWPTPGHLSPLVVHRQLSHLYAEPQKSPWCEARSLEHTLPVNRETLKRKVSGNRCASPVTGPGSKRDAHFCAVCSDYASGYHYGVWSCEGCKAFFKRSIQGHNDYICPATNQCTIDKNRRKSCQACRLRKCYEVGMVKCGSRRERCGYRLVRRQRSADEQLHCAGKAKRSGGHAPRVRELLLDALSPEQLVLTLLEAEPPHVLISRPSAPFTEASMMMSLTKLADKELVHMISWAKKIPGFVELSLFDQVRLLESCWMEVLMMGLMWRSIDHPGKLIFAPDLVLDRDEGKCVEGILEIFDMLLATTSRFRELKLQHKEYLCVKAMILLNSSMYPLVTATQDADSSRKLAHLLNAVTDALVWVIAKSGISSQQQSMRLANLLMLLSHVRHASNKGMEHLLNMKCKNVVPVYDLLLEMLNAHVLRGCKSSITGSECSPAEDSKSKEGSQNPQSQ
How it was run: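 Beta-lactamase reporter readout: fluorescence of LiveBLAzer B/G FRET substrate after 2 h at room temperature, following 16 h compound treatment of ER-beta-UAS-bla HEK293T cells at 37C in 2% charcoal-stripped FBS medium.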

[16] = molecular target: Estrogen receptor beta (Homo sapiens) (UniProt Q92731); assay: qHTS assay to identify small molecule antagonists of the estrogen receptor beta (ER-beta) signaling pathway (AID 1259378; active = well fitted inhibition curve with a large enough effect in the signal ratio in the repeat runs, not every such curve was filed as active; the % refers to the signal ratio)
How it was run: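 ER-beta-UAS-bla HEK293T (GripTite) cells in 2% charcoal-stripped FBS medium were preincubated 6 hr at 37C, dosed with compound, then stimulated with 1 nM E2 (final) for 16 hr; beta-lactamase reporter read by B/G FRET fluorescence after 2 hr substrate loading.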

[17] = qHTS assay to identify small molecule agonists of the androgen receptor (AR) signaling pathway in the presence of an antagonist - cell viability counter screen (AID 1259379);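 note: MDA-kb2 human breast cancer cells carrying an MMTV luciferase reporter; series mostly up to about 92 µM; nearly all actives have a fitted effect of over 25% in size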
How it was run: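 MDA-kb2 cells (MMTV-luciferase, AR/GR), 3,000/well, 5 h attachment, then 3.0 µM nilutamide (final) and compounds at 15 concentrations. Viability by CellTiter-Fluor fluorescence after 16 h at 37 °C, 0% CO2, in the reporter wells.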

[18] = qHTS assay to identify small molecule agonists of the estrogen receptor beta (ER-beta) signaling pathway - cell viability counter screen (AID 1259380); note: nearly all actives have a fitted effect of over 30% in size
How it was run: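 ER-beta-UAS-bla HEK293T cells in medium with 2% charcoal-stripped FBS, pre-incubated 6 hr, then treated 16 hr at 37C. Cytotoxicity read in the same wells by CellTiter-Glo luminescence after 30 min at room temperature.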

[19] = molecular target: Androgen receptor (Homo sapiens) (UniProt P10275); assay: qHTS assay to identify small molecule agonists of the androgen receptor (AR) signaling pathway in the presence of an antagonist (AID 1259381; calls by dose curve; note: nearly all actives have a fitted effect of over 15% in size)
How it was run: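 MDA-kb2 cells carrying MMTV-luciferase (AR/GR responsive), 3,000 cells/well, co-treated with 3.0 uM nilutamide final. Compounds at 15 concentrations, 16 hr at 37C without CO2. Luciferase luminescence read after 30 min with ONE-Glo.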

[20] = qHTS assay to identify small molecule phospholipidosis (PLD) inducers (AID 1259344; active = well fitted curve in the direction sought with a large enough effect; an effect the other way counts as inactive or inconclusive)
How it was run: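 HepG2 cells grown on collagen I take up LipidTOX Red while exposed to compound for 24 h; after fixation they are imaged at 20x and pit metrics are extracted.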

Measured: Potency

COC(=O)CCCCC(CCSS/C(CCO)=C(\C)N(C=O)Cc1cnc(C)nc1N)SC(C)=O (stereo unspecified)
not listed: [20]
inactive: all other assays above

CC(C)Cn1cnc2c1c(=O)n(C)c(=O)n2C
not listed: [7] | [14] | [15] | [16] | [18] | [19]
inactive: all other assays above

CCO
not listed: [11] | [12] | [20]
inactive: all other assays above

C#CCN[C@@H]1CCc2ccccc21
not listed: [11] | [16]
inactive: all other assays above

CC(Oc1cc(Cl)ccc1Cl)C(=O)O (stereo unspecified)
not listed: [8] | [11] | [16] | [20]
inactive: all other assays above

Cc1c(NC(=O)c2cccnc2)c(=O)n(-c2ccccc2)n1C
not listed: [7] | [15] | [16] | [17] | [19]
inactive: all other assays above

C/C=C(\C)C(C)=O
not listed: [15] | [16] | [20]
inactive: all other assays above
